According to the supplement of paper PMC7411054:

What was measured:
Assay in all cases: phenotypically active (imaging signature differs from DMSO and reproducible) at any of 0.3-9 uM (binary (1 = active, 0 = inactive)); higher = active
Settings in all cases: treatment time: 24 h
A549-ACTB-RAB5A = system: A549-ACTB-RAB5A
Method in brief: (§1)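 Phenotypic activity depended on meeting both a deviation and a reproducibility criterion. The fifteen gene-edited A549, HepG2 and WPMY1 reporter lines were treated at 0.3, 1, 3 or 9 µM for 24 h, four wells each, then imaged live with features normalised to solvent control wells. Deviation required ≥3 of 4 wells past the 95th percentile of control Euclidean distances, and reproducibility a median replicate Pearson correlation above the 95th percentile of non-replicates.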

A549-CANX-COX4 = system: A549-CANX-COX4
Method in brief: as §1

A549-GM130-SQSTM1 = system: A549-GM130-SQSTM1
Method in brief: as §1

A549-TP53BP1-CLTA = system: A549-TP53BP1-CLTA
Method in brief: as §1

A549-TUBA1B-RELA = system: A549-TUBA1B-RELA
Method in brief: as §1

HepG2-ACTB-RAB5A = system: HepG2-ACTB-RAB5A
Method in brief: as §1

HepG2-CANX-COX4 = system: HepG2-CANX-COX4
Method in brief: as §1

HepG2-GM130-SQSTM1 = system: HepG2-GM130-SQSTM1
Method in brief: as §1

HepG2-TP53BP1-CLTA = system: HepG2-TP53BP1-CLTA
Method in brief: as §1

HepG2-TUBA1B-RELA = system: HepG2-TUBA1B-RELA
Method in brief: as §1

WPMY1-ACTB-RAB5A = system: WPMY1-ACTB-RAB5A
Method in brief: as §1

WPMY1-CANX-COX4 = system: WPMY1-CANX-COX4
Method in brief: as §1

WPMY1-GM130-SQSTM1 = system: WPMY1-GM130-SQSTM1
Method in brief: as §1

WPMY1-TP53BP1-CLTA = system: WPMY1-TP53BP1-CLTA
Method in brief: as §1

WPMY1-TUBA1B-RELA = system: WPMY1-TUBA1B-RELA
Method in brief: as §1

Measured: phenotypically active

COc1c(O[C@@H]2O[C@H](CO)[C@@H](O)[C@H](O)[C@H]2O)cc2c(c1OC)-c1ccc(SC)c(=O)cc1[C@@H](NC(C)=O)CC2 [Thiocolchicoside]
inactive: A549-ACTB-RAB5A 0 | A549-CANX-COX4 0 | A549-GM130-SQSTM1 0 | A549-TP53BP1-CLTA 0 | A549-TUBA1B-RELA 0 | HepG2-ACTB-RAB5A 0 | HepG2-CANX-COX4 0 | HepG2-GM130-SQSTM1 0 | HepG2-TP53BP1-CLTA 0 | HepG2-TUBA1B-RELA 0 | WPMY1-ACTB-RAB5A 0 | WPMY1-CANX-COX4 0 | WPMY1-GM130-SQSTM1 0 | WPMY1-TP53BP1-CLTA 0 | WPMY1-TUBA1B-RELA 0

O=C(O)CCCC[C@@H]1SC[C@@H]2NC(=O)N[C@@H]21 [Biotin]
inactive: A549-ACTB-RAB5A 0 | A549-CANX-COX4 0 | A549-GM130-SQSTM1 0 | A549-TP53BP1-CLTA 0 | A549-TUBA1B-RELA 0 | HepG2-ACTB-RAB5A 0 | HepG2-CANX-COX4 0 | HepG2-GM130-SQSTM1 0 | HepG2-TP53BP1-CLTA 0 | HepG2-TUBA1B-RELA 0 | WPMY1-ACTB-RAB5A 0 | WPMY1-CANX-COX4 0 | WPMY1-GM130-SQSTM1 0 | WPMY1-TP53BP1-CLTA 0 | WPMY1-TUBA1B-RELA 0

COc1ccc(C(=O)C2CCN(CC(=O)N(Cc3nc4c(c(=O)[nH]3)COCC4)CC3CC3)CC2)cc1
inactive: A549-ACTB-RAB5A 0 | A549-CANX-COX4 0 | A549-GM130-SQSTM1 0 | A549-TP53BP1-CLTA 0 | A549-TUBA1B-RELA 0 | HepG2-ACTB-RAB5A 0 | HepG2-CANX-COX4 0 | HepG2-GM130-SQSTM1 0 | HepG2-TP53BP1-CLTA 0 | HepG2-TUBA1B-RELA 0 | WPMY1-ACTB-RAB5A 0 | WPMY1-CANX-COX4 0 | WPMY1-GM130-SQSTM1 0 | WPMY1-TP53BP1-CLTA 0 | WPMY1-TUBA1B-RELA 0

COc1ccc2c3c1O[C@H]1C[C@@H](O)C=C[C@@]31CCN(C)C2 [galantamine]
inactive: A549-ACTB-RAB5A 0 | A549-CANX-COX4 0 | A549-GM130-SQSTM1 0 | A549-TP53BP1-CLTA 0 | A549-TUBA1B-RELA 0 | HepG2-ACTB-RAB5A 0 | HepG2-CANX-COX4 0 | HepG2-GM130-SQSTM1 0 | HepG2-TP53BP1-CLTA 0 | HepG2-TUBA1B-RELA 0 | WPMY1-ACTB-RAB5A 0 | WPMY1-CANX-COX4 0 | WPMY1-GM130-SQSTM1 0 | WPMY1-TP53BP1-CLTA 0 | WPMY1-TUBA1B-RELA 0

CC1(C(=O)O)CCC2(C)CCC3(C)C(=CC(=O)C4C5(C)CCC(OC6OC(C(=O)O)C(O)C(O)C6OC6OC(C(=O)O)C(O)C(O)C6O)C(C)(C)C5CCC43C)C2C1 (stereo not given) [Glycyrrhizic acid]
inactive: A549-ACTB-RAB5A 0 | A549-CANX-COX4 0 | A549-GM130-SQSTM1 0 | A549-TP53BP1-CLTA 0 | A549-TUBA1B-RELA 0 | HepG2-ACTB-RAB5A 0 | HepG2-CANX-COX4 0 | HepG2-GM130-SQSTM1 0 | HepG2-TP53BP1-CLTA 0 | HepG2-TUBA1B-RELA 0 | WPMY1-ACTB-RAB5A 0 | WPMY1-CANX-COX4 0 | WPMY1-GM130-SQSTM1 0 | WPMY1-TP53BP1-CLTA 0 | WPMY1-TUBA1B-RELA 0

CN(C)CCc1c[nH]c2ccc(C[C@H]3COC(=O)N3)cc12 [zolmitriptan]
inactive: A549-ACTB-RAB5A 0 | A549-CANX-COX4 0 | A549-GM130-SQSTM1 0 | A549-TP53BP1-CLTA 0 | A549-TUBA1B-RELA 0 | HepG2-ACTB-RAB5A 0 | HepG2-CANX-COX4 0 | HepG2-GM130-SQSTM1 0 | HepG2-TP53BP1-CLTA 0 | HepG2-TUBA1B-RELA 0 | WPMY1-ACTB-RAB5A 0 | WPMY1-CANX-COX4 0 | WPMY1-GM130-SQSTM1 0 | WPMY1-TP53BP1-CLTA 0 | WPMY1-TUBA1B-RELA 0

CCN(Cc1ccncc1)C(=O)C(CO)c1ccccc1 (stereo not given) [tropicamide]
inactive: A549-ACTB-RAB5A 0 | A549-CANX-COX4 0 | A549-GM130-SQSTM1 0 | A549-TP53BP1-CLTA 0 | A549-TUBA1B-RELA 0 | HepG2-ACTB-RAB5A 0 | HepG2-CANX-COX4 0 | HepG2-GM130-SQSTM1 0 | HepG2-TP53BP1-CLTA 0 | HepG2-TUBA1B-RELA 0 | WPMY1-ACTB-RAB5A 0 | WPMY1-CANX-COX4 0 | WPMY1-GM130-SQSTM1 0 | WPMY1-TP53BP1-CLTA 0 | WPMY1-TUBA1B-RELA 0

CC1=Nc2ccc(Cl)cc2S(=O)(=O)N1 [diazoxide]
inactive: A549-ACTB-RAB5A 0 | A549-CANX-COX4 0 | A549-GM130-SQSTM1 0 | A549-TP53BP1-CLTA 0 | A549-TUBA1B-RELA 0 | HepG2-ACTB-RAB5A 0 | HepG2-CANX-COX4 0 | HepG2-GM130-SQSTM1 0 | HepG2-TP53BP1-CLTA 0 | HepG2-TUBA1B-RELA 0 | WPMY1-ACTB-RAB5A 0 | WPMY1-CANX-COX4 0 | WPMY1-GM130-SQSTM1 0 | WPMY1-TP53BP1-CLTA 0 | WPMY1-TUBA1B-RELA 0

N#Cc1ccccc1OCC(O)CNCCNC(=O)Nc1ccccc1 (stereo not given)
inactive: A549-ACTB-RAB5A 0 | A549-CANX-COX4 0 | A549-GM130-SQSTM1 0 | A549-TP53BP1-CLTA 0 | A549-TUBA1B-RELA 0 | HepG2-ACTB-RAB5A 0 | HepG2-CANX-COX4 0 | HepG2-GM130-SQSTM1 0 | HepG2-TP53BP1-CLTA 0 | HepG2-TUBA1B-RELA 0 | WPMY1-ACTB-RAB5A 0 | WPMY1-CANX-COX4 0 | WPMY1-GM130-SQSTM1 0 | WPMY1-TP53BP1-CLTA 0 | WPMY1-TUBA1B-RELA 0

Oc1cc(O)c2c(c1)O[C@H](c1ccc(O)c(O)c1)[C@@H](O)C2 [Epicatechin-(-)]
inactive: A549-ACTB-RAB5A 0 | A549-CANX-COX4 0 | A549-GM130-SQSTM1 0 | A549-TP53BP1-CLTA 0 | A549-TUBA1B-RELA 0 | HepG2-ACTB-RAB5A 0 | HepG2-CANX-COX4 0 | HepG2-GM130-SQSTM1 0 | HepG2-TP53BP1-CLTA 0 | HepG2-TUBA1B-RELA 0 | WPMY1-ACTB-RAB5A 0 | WPMY1-CANX-COX4 0 | WPMY1-GM130-SQSTM1 0 | WPMY1-TP53BP1-CLTA 0 | WPMY1-TUBA1B-RELA 0

C[N+](C)(CCCCCC[N+](C)(C)CCCN1C(=O)c2ccccc2C1=O)CCCN1C(=O)c2ccccc2C1=O [W-84 dibromide]
inactive: A549-ACTB-RAB5A 0 | A549-CANX-COX4 0 | A549-GM130-SQSTM1 0 | A549-TP53BP1-CLTA 0 | A549-TUBA1B-RELA 0 | HepG2-ACTB-RAB5A 0 | HepG2-CANX-COX4 0 | HepG2-GM130-SQSTM1 0 | HepG2-TP53BP1-CLTA 0 | HepG2-TUBA1B-RELA 0 | WPMY1-ACTB-RAB5A 0 | WPMY1-CANX-COX4 0 | WPMY1-GM130-SQSTM1 0 | WPMY1-TP53BP1-CLTA 0 | WPMY1-TUBA1B-RELA 0

N=C(N)NN=Cc1c(Cl)cccc1Cl [guanabenz]
inactive: A549-ACTB-RAB5A 0 | A549-CANX-COX4 0 | A549-GM130-SQSTM1 0 | A549-TP53BP1-CLTA 0 | A549-TUBA1B-RELA 0 | HepG2-ACTB-RAB5A 0 | HepG2-CANX-COX4 0 | HepG2-GM130-SQSTM1 0 | HepG2-TP53BP1-CLTA 0 | HepG2-TUBA1B-RELA 0 | WPMY1-ACTB-RAB5A 0 | WPMY1-CANX-COX4 0 | WPMY1-GM130-SQSTM1 0 | WPMY1-TP53BP1-CLTA 0 | WPMY1-TUBA1B-RELA 0
